Out of some 17,000 compounds screened, about 220 (1.3%) were called active. The sample holds actives, similar compounds and a random draw of the others, so the mix is not that of the screen.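 How the source made its calls: active means spot fluorescence over background significantly raised, with a chance value under 7% in all four replicate spots of the compound; inactive means the rest.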
molecular target: Nuclear factor NF-kappa-B p105 subunit (Homo sapiens) (UniProt P19838); experiment: binders of NF-kB p50 subunit, primary screen, biochemical, small molecule microarray, anti-His fluorescence (AID 624139); conditions: anti-His fluorescence binding;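 further: probe protein is his-tagged human p50 processed subunit at 1 µg/ml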
Sequence (P19838 1-433 limits assumed): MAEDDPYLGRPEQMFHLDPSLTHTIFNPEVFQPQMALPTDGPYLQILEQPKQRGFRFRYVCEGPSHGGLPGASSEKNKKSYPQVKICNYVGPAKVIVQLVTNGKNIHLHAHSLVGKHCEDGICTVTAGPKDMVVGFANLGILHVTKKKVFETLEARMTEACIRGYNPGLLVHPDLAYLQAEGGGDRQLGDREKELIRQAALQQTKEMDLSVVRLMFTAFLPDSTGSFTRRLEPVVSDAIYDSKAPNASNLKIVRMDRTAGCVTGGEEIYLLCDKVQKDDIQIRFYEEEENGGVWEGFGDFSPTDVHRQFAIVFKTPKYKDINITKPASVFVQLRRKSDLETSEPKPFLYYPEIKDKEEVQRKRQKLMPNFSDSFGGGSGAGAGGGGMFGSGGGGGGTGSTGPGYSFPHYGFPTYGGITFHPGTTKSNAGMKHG

outcome, active:
O=c1c2ccccc2[nH]c(=S)n1CCN1CCC(=C(c2ccc(F)cc2)c2ccc(F)cc2)CC1, COc1ccc(C#Cc2ccc3c(c2)[C@]2(C(=O)N3)[C@H](c3ccccc3OCCO)N3[C@H](c4ccccc4)[C@H](c4ccccc4)OC(=O)[C@H]3[C@@H]2C(=O)N2CCCCCCC2)cc1, C[C@H]1CN([C@@H](C)CO)C(=O)c2cccc(NC(=O)Nc3ccc(C(F)(F)F)cc3)c2O[C@H]1CN(C)C(=O)NC1CCCCC1, Cc1cc(C)cc(Oc2c(C(F)(F)F)oc3cc(OCC(=O)O)ccc3c2=O)c1

outcome, inactive:
C[C@@H]1CN([C@@H](C)CO)C(=O)CCCn2nncc2CO[C@H]1CN(C)Cc1ccc(C(F)(F)F)cc1, CCC1(C)C(=O)C=C2C(=COC(C)=C2C)C1O (stereo not drawn), O=C1c2ccccc2C(=O)N1CCCn1c2ccccc2c2nc3ccc([N+](=O)[O-])cc3cc21, C=CCn1c(=O)c(C(=O)NCc2ccccn2)c(O)c2ccccc21, C[C@H](CO)N1C[C@H](C)[C@@H](CN(C)C(=O)NC2CCCCC2)Oc2c(NC(=O)Nc3ccc(F)cc3)cccc2C1=O, C[C@@H]1CCCCO[C@@H](CN(C)C(=O)Nc2ccccc2)[C@@H](C)CN([C@H](C)CO)C(=O)c2cc(NC(=O)Nc3ccc(F)cc3)ccc2O1, C[C@@H]1CCCCO[C@@H](CN(C)C(=O)c2ccccc2)[C@H](C)CN([C@@H](C)CO)C(=O)c2cc(NS(C)(=O)=O)ccc2O1, C[C@H](CO)N1C[C@H](C)[C@H](CN(C)S(=O)(=O)c2cn(C)cn2)Oc2c(NC(=O)C3CCOCC3)cccc2C1=O, C[C@H](CO)N1C[C@H](C)[C@H](CN(C)S(=O)(=O)c2cn(C)cn2)OCCCC[C@H](C)Oc2ccc(N(C)C)cc2C1=O, COc1ccc(C)cc1NC(=O)NCCc1ccc(OC)c(OC)c1, COc1ccc(S(=O)(=O)N(C)C[C@@H]2Oc3ccc(NC(=O)Cc4ccccc4)cc3CC(=O)N([C@@H](C)CO)C[C@H]2C)cc1, COc1ccc(C)cc1S(=O)(=O)N(C)CC(=O)Nc1ccccc1SC, C[C@@H]1CCCCO[C@H](CN(C)C(=O)Nc2ccccc2)[C@H](C)CN([C@@H](C)CO)C(=O)c2cc(N(C)C)ccc2O1, C[C@H]1CN([C@@H](C)CO)C(=O)c2cc(NC(=O)C3CC3)ccc2O[C@@H]1CN(C)S(=O)(=O)c1cn(C)cn1, C=CC[C@]1(C(=O)NCC(O)CO)N=C(c2ccc(OCCCO)cc2)O[C@H]1c1ccccc1 (stereo partly drawn), CC(=O)OC[C@H]1O[C@@H](Oc2c(-c3ccc(O)c(O)c3)oc3cc(O)cc(O)c3c2=O)[C@H](O)[C@@H](O)[C@@H]1O, COc1ccc(S(=O)(=O)N(C)C[C@H]2Oc3ccc(NC(=O)CCC(F)(F)F)cc3CC(=O)N([C@H](C)CO)C[C@@H]2C)cc1, CC(C)(C)[C@H]1C=C(C(=O)NCc2ccccc2)O[C@@H](OCc2ccc(CO)cc2)C1, COc1ccc([Si](C)(C)[C@@H]2[C@@H](CCO)O[C@]3(C(=O)N(Cc4ccccc4)c4ccc(N5CCC5=O)cc43)[C@H]2C)cc1, Cc1noc(C)c1NC(=O)Nc1ccc2c(c1)CC(=O)N([C@H](C)CO)C[C@H](C)[C@H](CN(C)C(=O)NC(C)C)O2, C[C@@H]1CCCCO[C@@H](CN(C)Cc2ccncc2)[C@H](C)CN([C@@H](C)CO)C(=O)c2cc(NS(=O)(=O)c3ccccc3)ccc2O1, CN(C)c1nc(Nc2nc3ccccc3[nH]2)nc(N(C)C)n1, C[C@@H]1CN([C@H](C)CO)C(=O)Cc2cc(NC(=O)Cc3ccccc3)ccc2O[C@H]1CN(C)S(=O)(=O)c1cccs1, CNC[C@@H]1Oc2c(NS(C)(=O)=O)cccc2C(=O)N([C@@H](C)CO)C[C@H]1C, O=C1O[C@@H](c2ccccc2)[C@@H](c2ccccc2)N2[C@@H](c3ccccc3OCCO)[C@]3(C(=O)Nc4ccc(C#CC5(O)CCCCCC5)cc43)[C@@H](C(=O)N3CCCCCCC3)[C@H]12, C[C@@H]1CN([C@H](C)CO)C(=O)c2cc(NS(=O)(=O)c3cccs3)ccc2O[C@@H](C)CCCCO[C@@H]1CN(C)S(=O)(=O)c1cccs1, C=C1CCCC(C)(C(=O)OC)C1CC/C(C)=C/CCC1=CC(=O)OC1 (stereo not drawn), O=c1c(-c2ccc(O[C@@H]3O[C@H](CO)[C@@H](O)[C@H](O)[C@H]3O)cc2)coc2c([C@@H]3O[C@H](CO)[C@@H](O)[C@H](O)[C@H]3O)c(O)cc(O)c12, COc1ccc(NC(=O)O[C@H]2[C@H](OC(=O)Nc3ccc4c(c3)OCO4)[C@@H](OC(=O)Nc3ccc4c(c3)OCO4)[C@@H](OC)O[C@@H]2CO)cc1, COCCCNC(=O)[C@@]1(C)c2ccccc2C(=O)N(Cc2ccc(OC(F)(F)F)cc2)[C@H]1c1ccc(CO)cc1, CN(C)Cc1c(O)ccc2occ(C(O)c3ccccc3)c12 (stereo not drawn), CC(C)NC(=O)Nc1ccc2c(c1)C(=O)N([C@H](C)CO)C[C@@H](C)[C@H](CN(C)S(C)(=O)=O)O2, O=C(Cn1c(-c2ccccn2)nc2ccccc21)NCCN1CCOCC1, C[C@@H]1CN([C@@H](C)CO)C(=O)Cc2cc(NC(=O)NC3CCCCC3)ccc2O[C@H]1CN(C)C(=O)Nc1ccc(C(F)(F)F)cc1, C[C@H](CO)N1C[C@H](C)[C@@H](CN(C)S(=O)(=O)c2cn(C)cn2)Oc2ccc(N(C)C)cc2CC1=O, Cc1ccc(S(=O)(=O)N2CCCC2C(=O)NCCO)cc1 (stereo not drawn), C[C@H](CO)N1C[C@H](C)[C@H](CN(C)C(=O)NC2CCCC2)Oc2ncc(-c3ccc(F)cc3)cc2C1=O, C[C@@H]1CN([C@H](C)CO)C(=O)Cc2cc(NC(=O)CCN3CCOCC3)ccc2O[C@H]1CN(C)Cc1ccncc1, C[C@@H]1CN([C@H](C)CO)C(=O)c2cc(NC(=O)CCCN(C)C)ccc2O[C@H]1CN(C)Cc1ccc(C(=O)O)cc1

— PubChem BioAssay AID624139 (Broad Institute, 2012)
